Only some compounds are listed: those with a hit (about 21% of all), similar ones and a draw of the others.
CHX counter: affects cycloheximide protein synthesis inhibition readout, counter-screen; cell reporter, cycloheximide protein synthesis inhibition counterscreen; max response, %; 300,000 compounds, 12% hits; in the data active = max response mostly above about 13%, no sharp cut-off; inactive = mostly below about 14%; also: read at 38.3 µM for the half of the compounds with a filed dose; 0% is about no effect
Shiga inhibitor: inhibitors of Shiga toxin in Vero cells; Vero cells, Shiga toxin protein synthesis inhibition reporter; inhibition, % at 38.7 µM; 290,000 compounds, 9.2% hits; in the data active = inhibition mostly above about 28%, no sharp cut-off; inactive = mostly below about 43%; also: 0% is about no effect
Pf growth 96h: inhibits malaria parasite growth, 96 h; P. falciparum luciferase reporter growth, 96 h; Potency, µM (top dose mostly 28.7 µM), for inactives: at the highest dose activity change, negative = inhibition, most hits filed as inhibitors; 320,000 compounds, 6.9% hits; also: potency is read from the fitted curve at half-maximal effect; % is scaled to controls: 0 for no effect and ±100 for the full control effect
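Infected RBCs, 2% Hct / 0.05% parasitemia final; luciferase-reporter P. falciparum; cpd 96 h, 37 C, 5% CO2; luciferase detection reagent; luminescence.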
Pf growth 48h: P. falciparum growth inhibition at 48 hours (one generation) | P. falciparum luciferase growth in erythrocytes, 48 h | Potency, µM (top dose mostly 28.7 µM), for inactives: at the highest dose activity change, negative = inhibition, most hits filed as inhibitors | 310,000 compounds, 5.9% hits | AID 504832; also: potency is read from the fitted curve at half-maximal effect; % is scaled to controls: 0 for no effect and ±100 for the full control effect
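Erythrocytes infected with P. falciparum carrying an integrated firefly luciferase reporter (2% hematocrit, 0.1% parasitemia final) were exposed to compounds in RPMI 1640 with 0.5% Albumax at 37 C, 5% CO2. Growth inhibition was scored as reduced luminescence.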
An asterisk follows results filed as active; [ ] = remark or other dose. Unless noted, calls follow the shape of the dose curve; as a rule, active = well fitted inhibition curve with a large enough effect; inconclusive = small, poorly fitted or top-dose-only effect, or another doubt; inactive = no such curve, though single readings can be large or run the other way.

For Cn1sc(NC(=O)c2ccccc2Cl)nc1=O the results were CHX counter 10.0, Shiga inhibitor -4.9, Pf growth 96h -0.9% and Pf growth 48h -10.5%.
For O=C(CSc1ncn[nH]1)Nc1cc(S(=O)(=O)N2CCCC2)ccc1Cl the results were CHX counter -1.4, Shiga inhibitor -11.0, Pf growth 96h -17.8% and Pf growth 48h -14.0%.
CCCCN1C(=O)C(=O)N(CC(=O)Nc2ccccc2C(=O)OCC)C1=O was read as CHX counter 4.9, Shiga inhibitor -2.1, Pf growth 96h 8.8% and Pf growth 48h inconclusive.
Screening Cc1cc(N)n(-c2ccc(S(N)(=O)=O)cc2[N+](=O)[O-])n1 returned CHX counter 1.8, Shiga inhibitor -11.1, Pf growth 96h 7.1% and Pf growth 48h 47.1%.
Screening O=C(NCc1cccnc1)c1ccc(-c2cc3ccccc3oc2=O)cc1 returned CHX counter 38.7*, Shiga inhibitor 67.1*, Pf growth 96h inconclusive and Pf growth 48h 41.1%.
For CC(=O)c1ccccc1NC(=O)C1CCCN(C(=O)c2ccc(Cl)cc2)C1 (configuration not stated) the results were Pf growth 96h -3.4% and Pf growth 48h -22.4%.
Screening CN(C)C(=O)c1ccc(NC(=O)CSc2nnc(-c3cccs3)n2N)cc1 returned Pf growth 96h 4.2% and Pf growth 48h 1.3%.
For COc1cccc(C(=O)NOCc2ccccc2)c1OC the results were Pf growth 96h 334.6% and Pf growth 48h 290.3%.
O=C(CCc1ccccc1)NC(c1cccs1)c1cc(Cl)c2cccnc2c1O (configuration not stated) was read as CHX counter 8.5, Shiga inhibitor -12.2, Pf growth 96h 10.0% and Pf growth 48h 0.415µM*.
`CC(OC(=O)c1cc2c(s1)CCCCC2)C(=O)NC(N)=O` (configuration not stated) gave CHX counter 23.0*, Shiga inhibitor 35.1, Pf growth 96h 71.1% and Pf growth 48h 24.9%.
Screening CCOC(=O)c1c(C)[nH]c(-c2csc(C)n2)c1C returned CHX counter 32.6*, Shiga inhibitor 62.1*, Pf growth 96h 82.7% and Pf growth 48h 60.3%.
Screening O=S(=O)(/N=C(/Nc1cccc2ccccc12)c1ccccc1)c1ccc(Br)cc1 returned CHX counter -3.3, Shiga inhibitor 1.5, Pf growth 96h 4.15µM* and Pf growth 48h 12.9%.
Screening Cc1ccc(/C(N)=N/OC(=O)c2ccco2)cc1 returned CHX counter 21.8*, Shiga inhibitor active, Pf growth 96h inactive and Pf growth 48h inactive.
Screening CC(C)(C)c1ccc2c(S(=O)(=O)O)c(C(C)(C)C)ccc2c1 returned Pf growth 96h inconclusive and Pf growth 48h -4.5%.
For Cc1ccc(/C=C/c2ccc(=O)n(Cc3ccccc3Cl)n2)cc1 the results were CHX counter 7.1, Shiga inhibitor 12.2 and Pf growth 96h inconclusive.
For COc1cccc(N=Cc2c(O)c3ccccc3oc2=O)c1 the results were CHX counter 21.3*, Shiga inhibitor 34.5, Pf growth 96h inconclusive and Pf growth 48h 39.1%.
Screening O=C1OC2(CCCCC2)CC2=C1C1O[C@](CCCCN3C(=O)c4ccccc4C3=O)(Cc3ccccc31)O2 returned CHX counter -5.1, Shiga inhibitor inactive, Pf growth 96h inconclusive and Pf growth 48h 1.51µM*.
CN(C)Cc1c(C(=O)N/N=C/C2CC=CCC2)nnn1-c1nonc1N (configuration not stated) was read as CHX counter -5.7, Shiga inhibitor -8.4, Pf growth 96h inconclusive and Pf growth 48h 14.2%.
N#C/C(=C/c1ccccc1[N+](=O)[O-])c1nc(C2CC2)cs1 was read as CHX counter 24.8*, Shiga inhibitor 42.6, Pf growth 96h inactive and Pf growth 48h 83.1%.
COc1ccccc1/C=C/C=N/n1c(-c2ccccn2)n[nH]c1=S was read as CHX counter 33.9*, Shiga inhibitor 63.8*, Pf growth 96h 78.3% and Pf growth 48h 74.4%.
Screening CN1C(=O)NC(c2ccccc2[N+](=O)[O-])C2=C1CC(C)(C)CC2=O (configuration not stated) returned CHX counter -3.2, Shiga inhibitor -13.2, Pf growth 96h 9.28µM* and Pf growth 48h -7.9%[0.00184 µM].
CNC(=O)c1cc2c(s1)CCCCCC2 was read as CHX counter 7.3, Shiga inhibitor 7.3, Pf growth 96h 3.1% and Pf growth 48h -9.6%.
`CN1CCN(C(=O)C2CC(c3ccc(F)cc3)=NO2)CC1` (configuration not stated) gave CHX counter 14.7, Shiga inhibitor 33.9 and Pf growth 96h inconclusive.
`Cn1ncc2c(c(SCc3ccc(Cl)cc3Cl)nn2C)c1=O` gave CHX counter -3.4, Shiga inhibitor -3.2, Pf growth 96h inconclusive and Pf growth 48h 7.38µM*.
Screening Cc1cccc(Nc2nnc(SCC(=O)Nc3ccc(C(=O)O)cc3)s2)c1 returned CHX counter 3.2, Shiga inhibitor -15.0, Pf growth 96h 64.8% and Pf growth 48h 62.9%.
CC(c1ccco1)N(C(=O)c1ccc(Cl)c([N+](=O)[O-])c1)c1ccccn1 (configuration not stated) was read as CHX counter 11.3, Shiga inhibitor 7.6, Pf growth 96h -8.7% and Pf growth 48h -15.2%.
`O=C1N=C(N2CCOCC2)S/C1=C/c1cccs1` gave CHX counter 25.0*, Shiga inhibitor 19.5, Pf growth 96h 11.7µM* and Pf growth 48h -25.7%.
`CCOc1ccc2c(c1)C(c1cccs1)=NNC(c1cccnc1)=N2` gave CHX counter 9.5, Shiga inhibitor -0.5, Pf growth 96h -19.2% and Pf growth 48h -23.1%.
For COc1ccc(C2NC(=O)NC(C)=C2[N+](=O)[O-])cc1 (configuration not stated) the results were CHX counter 0.2, Shiga inhibitor -0.6, Pf growth 96h 305.9% and Pf growth 48h 4.7%.
Screening COC(=O)C(C)Nc1cccc(Br)c1 (configuration not stated) returned CHX counter 8.3, Shiga inhibitor -3.8, Pf growth 96h 18.5% and Pf growth 48h 10.2%.
`CN(C)c1cccc(C(=O)Nc2cccc(F)c2)c1` gave CHX counter 41.3*, Shiga inhibitor 68.1*, Pf growth 96h -7.2% and Pf growth 48h -30.6%.
Screening CC(=O)c1cccc(N=c2scc(-c3ccc(S(=O)(=O)N4CCOCC4)cc3)n2CCO)c1 returned CHX counter 3.4, Shiga inhibitor -3.2, Pf growth 96h 4.65µM* and Pf growth 48h 5.22µM*.
For CC(C)(C)c1ccc(OCc2ccc(C(=O)N/N=C3\CC4CC=CC34)cc2)cc1 (configuration not stated) the results were CHX counter 16.8*, Shiga inhibitor 17.5, Pf growth 96h -16.1% and Pf growth 48h 10.2%.
Screening CCOC(=O)c1c(CN2CCN(C)CC2)oc2ccc(O)cc12 returned CHX counter 11.5, Shiga inhibitor 7.6, Pf growth 96h inconclusive and Pf growth 48h -28.5%.
For CC(=O)c1c(C)[nH]c(C(=O)Nc2cccc3ccccc23)c1C the results were CHX counter 5.0, Shiga inhibitor 7.9, Pf growth 96h inconclusive and Pf growth 48h -24.7%.
CC(=O)c1ccc(N2CCN(C(=O)Nc3ccc(F)cc3)CC2)cc1 was read as CHX counter 20.9*, Shiga inhibitor 41.9, Pf growth 96h -12.6% and Pf growth 48h -24.5%.
`Fc1ccccc1NC(=S)NCCc1ccc(Cl)cc1` gave CHX counter 53.5*, Shiga inhibitor 73.9*, Pf growth 96h inconclusive and Pf growth 48h inconclusive.
